Screening results deposited in PubChem BioAssay by National Center for Advancing Translational Sciences (NCATS).
This excerpt belongs to a sample that is enriched for hits.
NTMT1 inh: blocks human N-terminal methyltransferase 1 activity; NTMT1 MTase-Glo SAH luminescence, purified enzyme; Potency, µM (titrated, usually from 114 µM), without a hit: top-dose activity change, negative = inhibition, usual class: inhibitors; Q9BV86; AID 1645870; hit rate 2.5% among 59,000;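 note: plate controls were DMSO vehicle for no effect and no enzyme for full effect; nearly all actives have a fitted effect of over 65% in size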
Target sequence (Q9BV86 whole entry, looked up): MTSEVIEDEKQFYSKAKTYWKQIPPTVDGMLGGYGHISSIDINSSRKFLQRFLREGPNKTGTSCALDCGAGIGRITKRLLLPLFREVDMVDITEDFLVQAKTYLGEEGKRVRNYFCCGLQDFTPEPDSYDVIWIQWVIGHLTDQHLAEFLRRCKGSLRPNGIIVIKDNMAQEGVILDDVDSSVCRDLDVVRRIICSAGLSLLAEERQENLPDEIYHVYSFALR
HTT prom inh: inhibitors of huntingtin promoter activity; HEK293 HTT promoter firefly luciferase reporter, 24 h; Potency, µM (highest dose often 57.5 µM), without a hit: at the highest dose activity change, negative = inhibition, actives largely listed as inhibitors; hit rate 0.93% among 48,000; note: nearly all actives have a fitted effect of over 50% in size
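HEK293 luciferase promoter-reporter cells (2,500/well) plated 24 h, then compounds added at up to 57.5 uM final for 24 h at 37 °C. Firefly luminescence by Dual-Glo, normalized to vehicle (0%) and zero RLU (-100%).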
HTT-AS promoter: activators of huntingtin-antisense promoter activity | HEK293 HTT-AS promoter firefly luciferase reporter, 24 h; response scale: percent change from vehicle, -100% = no light | Potency, µM (highest dose often 57.5 µM), without a hit: at the top dose activity change, positive = activation, usual class: activators | hit rate 0.24% among 48,000 | AID 1508624; note: nearly all actives have a fitted effect of over 55% in size
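Quantitative HTS used concentration series of up to 57.5 uM final on HEK293 luciferase reporter cells, 24 h at 37 degrees C. Readout was Dual-Glo firefly luminescence.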
* marks the source's active call; other numbers are inactive results; ? = inconclusive; . = no result shown; ! = repeats disagree; [ ] = remark or other dose. Calls come from the whole dose curve; as a rule, active = well fitted curve in the direction sought with a large enough effect; inconclusive = small, poorly fitted or top-dose-only effect, or another doubt; inactive = no such curve, though single readings can be large; an effect the other way counts as inactive or inconclusive. Potency is the fitted concentration of half-maximal effect.

SMILES | NTMT1 inh | HTT prom inh | HTT-AS promoter
Cc1cccc(CCNC(=O)CCc2c(C)nc3c4c(C)cc(C)nc4nn3c2C)c1 | 0% | -14% | -16%
Cc1csc(NC(=O)c2sc3nc4c(c(C(F)(F)F)c3c2N)CCC4)n1 | 27µM*! | ? | -89%
CC1CCCN(C(=O)c2cc3ccc4cccnc4c3[nH]2)C1 (stereo not given) | ? | ? | -57%
COc1ccc2c(C)cc(SCC(=O)Nc3nsc(-c4ccccc4C)n3)nc2c1 | 5% | -9% | -28%
COc1cc2ncc(-c3ccccc3)nc2cc1OC | -4%[57.5 µM] | . | .
Cc1ccc(-n2ncc(C(=O)NCCN3CCCC3)c2C2CCN(C(=O)OC(C)(C)C)CC2)cc1 | ? | -2% | -13%
N#Cc1ccc(N(Cc2ccc(Br)cc2)n2cnnc2)cc1 | -2% | . | .
O=c1c2ccc(-c3cn[nH]c3)cc2nc2sc(Nc3ccc4c(c3)CCC4)nn12 | -15% | . | .
O=C(CSc1ncc(S(=O)(=O)c2ccc(Cl)cc2)c(=O)[nH]1)Nc1cccc(C(F)(F)F)c1 | ? | -4% | -2%
CCCCOc1ccc(CC/C=C2\SC(=O)N(CCN)C2=O)cc1 | 50µM* | . | .
Cc1ccc(-c2cc(C(=O)NCc3ccc(S(N)(=O)=O)cc3)c3ccccc3n2)cc1C | -9% | . | .
COc1cc(O)c(C(CC(=O)N2CCC(c3ccccc3)CC2)c2ccc(C)cc2)c(OC)c1 (stereo not given) | 2%[228 µM] | . | .
Cc1c(C)n(Cc2ccc(-c3ccccc3C(=O)O)cc2)c2ccc(C(=O)N[C@@H](C)c3ccc([N+](=O)[O-])cc3)cc12 | 32µM*! | -33% | -28%
CCc1cccc(CC)c1NC(=O)c1nn(C)c2c1CCc1cnc(Nc3ccc(C(=O)NC4CCN(C)CC4)cc3OC(F)(F)F)nc1-2 | -11%[29.8 µM] | . | .
CCOC(=O)C1CCN(C(=O)c2nn(-c3ccc(C)cc3)c(=O)c3c2c2ccccc2n3C)CC1 | 7% | -11% | 2%
CC(C)(C)C1CCc2nc(NC(=O)c3cccc(Cl)c3)sc2C1 (stereo not given) | -26% | 0.35µM* | -76%
CCOC(=O)N1CCN(C(=O)Cn2sc3nc(C)cc(C)c3c2=O)CC1 | 3.2µM* | . | .
COc1cc(O)c(C(CC(=O)N2CCC[C@H](C)C2)c2ccc3c(c2)OCO3)c(OC)c1 (stereo not given in full) | 3%[228 µM] | . | .
COc1cc2c(cc1O)CC[C@@H]1[C@@H]2CC[C@]2(C)[C@@H](O)CC[C@@H]12 | 35µM* | . | .
C[C@@H](N)C(=O)Nc1cccc(-c2nn3c(=O)cc(N4CCNCC4)nc3s2)c1 | -3% | . | .
COc1cccc(NC(=O)c2ccc3c(=O)n4nc(Nc5ccccc5OC)sc4nc3c2)c1 | 79µM* | -8% | -34%
C#CC1(O)CC[C@H]2[C@@H]3CCC4=CCCC[C@@H]4[C@H]3CC[C@@]21C (stereo not given in full) | -8%[57.5 µM] | -5% | -9%
COc1ccc2nccc(C(=O)CC[C@@H]3CCN(CC#Cc4cc(F)cc(F)c4F)C[C@@H]3C(=O)O)c2c1 | -2%[57.5 µM] | . | .
COc1cc(Nc2nc(-c3ccncc3)nc3ccccc23)ccc1N1CCN(C)CC1 | 8.9µM* | . | .
Cc1cnc(-c2ccccc2C(C)C)nc1NCc1ccc(-c2ccc(F)nc2)cc1 | 12% | . | .
SMILES | NTMT1 inh | HTT prom inh | HTT-AS promoter
CCc1cccc(NC(=O)c2ccc3c(=O)n4nc(Nc5ccccc5OC)sc4nc3c2)c1 | -10% | ? | -51%
CCCCOC(=O)c1ccc(NC(=O)c2cc(=O)c3ccccc3o2)cc1 | ? | -17% | 0%
O=C([C@H](Cc1ccc(O[S+](=O)([O-])c2cccc3cnccc23)cc1)N[S+](=O)([O-])c1cccnc1)N1CCN(c2ccccc2)CC1 | 15% | . | .
Cc1ccc(OCCn2c(CCNC(=O)/C=C/c3ccccc3)nc3ccccc32)cc1 | 0% | . | .
COC(=O)c1c(NC(=O)CCCOc2cccc(C)c2)sc2c1C(C(=O)OC)CC2 (stereo not given) | 14µM* | ? | -26%
Oc1cccc(-c2nc(N3CCOCC3)c3sccc3n2)c1 | 40µM* | . | .
CCOc1ccc(CCNC(=O)CCc2c(C)nc3c(c(C)nn3-c3ccccc3)c2C)cc1OCC | 89µM* | -22% | -36%
Clc1ccc(Nc2nc(-c3ccccc3)c3ccccc3n2)c(Cl)c1 | 8% | -7%[11.5 µM] | 6%
COC(=O)c1cccc(NC(=O)c2nsc3ccccc23)c1 | 45µM* | -34% | ?
Cc1cc(Nc2nn(-c3ccccc3)c(=O)c3ccccc23)n[nH]1 | 5% | . | .
CC(=O)Nc1sc2c(c1Br)CCNC2 | 15% | . | .
CCOc1ccc(C(=O)Nc2cc(-c3nc4cc(OC)ccc4o3)ccc2C)cc1[N+](=O)[O-] | -4% | 30% | ?
Cc1oc(-c2ccccc2F)nc1CS(=O)(=O)CC(=O)N1CCN(c2ccc(Cl)cc2)CC1 | ? | 28µM* | -55%
C[C@@H]1O[C@@H](OC[C@H]2O[C@@H](Oc3cc(O)cc4c3C(=O)C(O)(Cc3ccc(O)cc3)O4)[C@H](O)[C@@H](O)[C@@H]2O)[C@H](O)[C@H](O)[C@H]1O (stereo not given in full) | -17%[12.6 µM] | . | .
Cc1c(C)n(Cc2ccccc2)c2ccc(C(=O)NCc3ccc(OC(C)C)cc3)cc12 | -5% | -16% | -23%
COc1cc2ccccc2cc1C(=O)Nc1ccc2oc(-c3cccc(Cl)c3Cl)nc2c1 | 79µM* | 9% | 3%
CCc1c(-c2ccccc2C)nc2c(C#N)c[nH]n2c1=O | 14% | . | .
Cc1cccc(C=NNc2cc(N3CCOCC3)nc(OCCc3ccccn3)n2)c1 | 22µM* | ? | -28%
COc1cc(C(=O)NC2CCN(C)CC2)ccc1Nc1ncc2c(n1)N(C1CCCC1)CC(F)(F)C(=O)N2C | 28µM* | . | .
Cc1ccc(Nc2nc(-c3ccncc3)nc3ccccc23)cc1F | -5% | . | .
COc1cccc(-c2nc3cc(NC(=O)c4ccc(C)c([N+](=O)[O-])c4)ccc3o2)c1 | 79µM* | . | .
Cn1nc(C(=O)NCc2ccccc2)c2c1-c1ccccc1SC2 | -20% | 13% | ?
CN(C)c1cccc(-c2c3c(=O)n(-c4ccccc4Cl)[nH]c3cc(=O)n2C)c1 | -25%[57.5 µM] | . | .
CNC(=O)c1c[nH]c2ccc(S(=O)(=O)Nc3cccc(Cl)c3C)cc2c1=O | -2% | -21% | -50%
